Source: PubChem BioAssay (National Center for Advancing Translational Sciences (NCATS))
TDP1 cell noCPT – qHTS for Inhibitors of human tyrosyl-DNA phosphodiesterase 1 (TDP1): qHTS in cells in absence of CPT | 420,000 compounds, 15% hits | DT40 Tdp1-/- hTDP1 cells, no CPT, ATP luminescence, 48 h | AID 686978, 2013 | Potency, µM (doses to about 46.2 µM), inactives show at the top dose activity change, negative = growth inhibition, hits mostly inhibitors; note: % is set by controls: 0 for no effect and ±100 for the full control effect; nearly all actives have a fitted effect of over 55% in size
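Stably hTDP1-transfected Tdp1-null chicken DT40 cells were treated with library compounds minus camptothecin and grown for at least 48 hr at 37 °C, after which cellular ATP was quantified by luminescence.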
HT1080 IDH1KD tx – kills HT-1080 cells with IDH1 knockdown | HT-1080 IDH1 knockdown viability, ATP luminescence, 48 h | Potency, µM (doses to about 46.1 µM), without a hit: top-dose activity, negative = toxicity, actives largely listed as cytotoxic | 360,000 compounds, 2% hits | AID 686971;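 note: 0% = DMSO wells and -100% = cell-free medium wells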
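In this qHTS, HT-1080 cells depleted of IDH1 are exposed for 48 h at 37 °C to compound titrations. Toxicity is scored from CellTiter-Glo luminescence, with DMSO as full viability and medium alone as none.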
TDP1 cell CPT – growth inhibition of DT40 Tdp1-/-;hTDP1 cells with camptothecin (screen for TDP1 inhibitors) | AID 686979 | 420,000 compounds, 12% hits | Potency, µM (doses to about 46.2 µM), for inactives: at the top dose activity change, negative = growth inhibition, usual class: inhibitors | chicken DT40 Tdp1-/-;hTDP1 cells + 20 nM CPT, ATP luminescence, 48 h; note: % is set by controls: 0 for no effect and ±100 for the full control effect; nearly all actives have a fitted effect of over 55% in size
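Cell growth measured by CellTiter-Glo luminescence after a minimum 48 h, 37 C compound exposure with 20 nM CPT in Tdp1-knockout DT40 cells stably expressing hTDP1, seeded 400/well; qHTS titration format.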
TGFb inhibitor – inhibitors of TGF-b signaling; 410,000 compounds, 1.2% hits; Potency, µM (top dose mostly 46.1 µM), for inactives: top-dose activity, negative = inhibition, most hits filed as inhibitors; HepG2 CAGA-GFP TGF-b/SMAD3 reporter, GFP fluorescence, 18 h; TGF-beta stimulated, 500 pg/mL final; note: % is set by controls: 0 for no effect and ±100 for the full control effect; nearly all actives have a fitted effect of over 65% in size
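Smad-responsive CAGA-GFP expression was quantified in HEPG2 cells exposed to compounds and 500 pg/mL final TGF-beta for 18 h at 37 degrees C; unstimulated wells defined full inhibition.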
HepG2 tox – HepG2 cytotoxicity, counter-screen for TGF-b inhibitors | HepG2 CAGA-GFP viability, ATP luminescence, 18 h | Potency, µM (top dose mostly 46.1 µM), for the others: top-dose activity change, negative = cytotoxicity, most hits filed as cytotoxic | 410,000 compounds, 0.76% hits
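CellTiter-Glo luminescence gave cytotoxicity after 18 hours at 37 degrees C. The cells were HepG2 CAGA-GFP in 1% FBS DMEM, stimulated with 500 pg/mL TGF-beta after compound addition. %Activity was normalised to no-cell wells (complete cell-killing) and DMSO (no toxicity), and curves were fitted and classified.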
HT1080-NT tox – kills 2HG-producing HT-1080-NT fibrosarcoma cells | Potency, µM (series often up to 46.1 µM), for inactives: at the highest dose activity, negative = less viability, actives largely listed as cytotoxic | AID 686970 | 360,000 compounds, 1.6% hits | HT-1080-NT fibrosarcoma viability, CellTiter-Glo ATP luminescence, 48 h;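 note: NT is the 2HG producing partner of a matched IDH1 knockdown line; 0% = DMSO-treated cells and -100% = media-only wells without cells; nearly all actives have a fitted effect of over 55% in size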
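Viability of the 2HG-overproducing fibrosarcoma line after 48 hours of compound exposure at 37 degrees C was determined by luminescence with CellTiter-Glo, and concentration-effect curves were then fitted and categorized.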
The depositor's hits bear a star; ? = inconclusive; nt = not tested or not shown; [ ] = another dose, or the depositor's remark. An excerpt weighted towards active compounds, which were near 17% of everything screened. Calls come from the whole dose curve; as a rule, active = well fitted curve in the direction sought with a large enough effect; inconclusive = small, poorly fitted or top-dose-only effect, or another doubt; inactive = no such curve, though single readings can be large; an effect the other way counts as inactive or inconclusive. Potency is the fitted concentration of half-maximal effect.

SMILES	TDP1 cell noCPT	HT1080 IDH1KD tx	TDP1 cell CPT	TGFb inhibitor	HepG2 tox	HT1080-NT tox
Clc1ccc(-c2nnc(CSc3nnc(-c4cccs4)n3Cc3ccccc3)o2)cc1	2.91µM*	?	6.51µM*	?	-31.7%	-26.1%
CN(C)c1ccc(C=O)cc1[N+](=O)[O-]	-25.2%	nt	2.5%	-14.6%	-37.2%	nt
Cc1ccc(C)c(NS(=O)(=O)c2ccc(-n3cccn3)cc2)c1	?	-23.1%	-38.8%	-18.2%	-32.6%	1.8%
O=C(Nc1ccc2ccccc2c1)C(c1ccc(C(F)(F)F)cc1)n1c(=O)c(-c2cc3ccccc3[nH]2)nc2ccccc21 (centres undefined)	?	16.4µM*	?	nt	nt	?
COC(=O)CN1C(=O)CSc2ccc(S(=O)(=O)Nc3cccc(Br)c3)cc21	?	nt	-20.3%	-32.6%	-31.6%	nt
CN(CC(=O)Nc1ccccc1Br)C(=O)c1cc2c(s1)CCCCC2	?	2.9%	?	13.0%	3.2%	1.4%
CC(=O)c1ccc(NC(=O)C(C)Nc2ccc(Cl)cc2)cc1 (centres undefined)	-25.1%	-2.4%	?	-3.3%	-14.5%	-4.8%
CCOC(=O)C1CCCN(C(=O)Cn2ncc3c(C)n(Cc4ccc(Cl)cc4)c(C)c3c2=O)C1 (centres undefined)	8.2µM*	nt	8.2µM*	-27.5%	-0.7%	nt
Cn1c(=O)c2cc(NC(=O)NCc3ccc(Cl)cc3Cl)ccc2n1Cc1ccccc1	?	-5.3%	?	-32.8%	-24.7%	-1.0%
Cc1ccccc1CN(C)CCS(=O)(=O)c1cc(Cl)ccc1Cl	?	13µM*	?	?	6.5%	16.4µM*
Cc1ccccc1C(=O)N/N=C/c1ccc([N+](=O)[O-])s1	13µM*	8.91µM*	16.4µM*	?	-109.5%	20µM*
Cc1ccc(C2=C(O)C(=O)C(c3ccc(C)cc3)=C(O)C2=O)cc1	11.6µM*	-0.1%	?	0.0%	-38.7%	0.2%
COc1ccc(-c2cnc3c(NC=O)cc(-c4ccccc4)cn23)cc1OC	0.92µM*	?	0.92µM*	-22.0%	-29.6%	?
COc1ccc(/C=C\c2onc(C)c2S(=O)(=O)N2CCC(C(=O)Nc3ccc(Cl)cc3)CC2)cc1	?	nt	-11.8%	-17.1%	-21.6%	nt
Cc1ccc(C2C3=C(CC(C)(C)CC3=O)NC3=C2C(=O)c2ccccc23)cc1 (centres undefined)	18.4µM*	-28.9%	20.6µM*	-4.7%	3.2%	?
Cc1c(NC(=O)Cc2ccc(F)cc2)cccc1-c1nc2cccnc2s1	-21.1%	nt	-19.8%	-22.5%	-2.1%	nt
CC(C)(C)n1ncc2c(=O)n(Cc3ccc(C#N)c(F)c3)cnc21	nt	nt	nt	-3.0%	-1.2%	nt
COc1ccc(Cc2[nH]n3c(=O)cc(C)nc3c2-c2ccccc2)cc1	?	-18.0%	?	-2.2%	-19.0%	-27.9%
CCCc1cnc2c(c1SCC(=O)Nc1ccccc1F)c(=O)n(C)c(=O)n2C	23.1µM*	nt	?	-6.0%	-6.4%	nt
CCC(CC)C(=O)Nc1cc(-c2cccc(C)c2)nn1-c1ccccc1	16.4µM*	nt	23.1µM*	-19.4%	-7.4%	nt
CC(C)NC(=O)N(C)C[C@@H]1Oc2ccc(NC(=O)Nc3ccc(C(F)(F)F)cc3)cc2CC(=O)N([C@H](C)CO)C[C@@H]1C	?	?	?	?	7.3%	?
CN1C(=O)c2ccccc2Sc2ccc(NC(=O)c3ccc(C#N)cc3)cc21	?	nt	?	-7.2%	-20.8%	nt
COc1cc2oc(=O)cc(-c3ccc(-c4ccc(C#N)cc4)cc3)c2c(OC)c1OC	8.2µM*	-1.8%	7.31µM*	?	-33.8%	-3.2%
C/C(=N\NC(=S)NCc1ccccc1)c1ccc2c(c1)OCCO2	23.1µM*	-12.8%	16.4µM*	?	-39.2%	-8.5%
Cc1ncoc1C(=O)N1CCCC(C(=O)Nc2cccc(-c3ccc(F)cc3)c2)C1 (centres undefined)	18.4µM*	-1.5%	?	-28.4%	13.1%	-4.8%
SMILES	TDP1 cell noCPT	HT1080 IDH1KD tx	TDP1 cell CPT	TGFb inhibitor	HepG2 tox	HT1080-NT tox
O=C1CCCC/C=C\C[C@H](CC(=O)N(CCO)Cc2ccccc2)C(=O)N[C@@H](Cc2ccccc2)CO1	?	5.2%	?	5.4%	-10.4%	10.0%
CC1=C(C(=O)OCc2ccccc2)C(c2ccc3c(c2)OCO3)NC(=O)N1CCCC(=O)O (centres undefined)	0.146µM*	0.2%	?	1.6%	-1.5%	-1.7%
CCOc1ccc(N2CC(c3nc4ccccc4n3CCOc3ccccc3)CC2=O)cc1 (centres undefined)	?	nt	?	15.8µM*	-23.8%	nt
C[C@H](CO)N1C[C@H](C)[C@@H](CN(C)S(=O)(=O)c2ccc(F)cc2)Oc2ccc(NC(=O)Nc3ccccc3)cc2C1=O	14.6µM*	-9.7%	?	-42.9%	4.0%	0.4%
COc1ccc(C2C=C(c3ccccc3)Nc3nc(NC(=O)/C=C/c4ccccc4)nn32)cc1 (centres undefined)	7.31µM*	nt	9.2µM*	-3.0%	-42.9%	nt
COc1ccc(-c2[nH]ncc2CNCCn2cccn2)c(F)c1	1.9%	12.5%	-27.2%	13.0%	4.1%	1.5%
O=C(Nc1nc2cc3c(cc2s1)OCO3)c1ccco1	?	?	?	-18.2%	-38.7%	?
C[N+]1(CC(=O)c2ccccc2)CCc2ccccc2C1 (centres undefined)	?	nt	?	10.2%	8.1%	nt
Cc1cccc(CNC(=O)CSCc2cnn(-c3ccccc3)c2-n2cccc2)c1	?	nt	?	nt	-40.7%	nt
CCOC(=O)c1ccc(-c2ccc(/C=C(\C#N)C(=O)Nc3ccc(C)cc3OC)o2)cc1	-3.0%	nt	0.6%	7.5%	5.5%	nt
CC1CCCCN1CCCNC(=O)c1cc(Sc2ccc(Cl)cc2)nc2ccccc12 (centres undefined)	20.6µM*	nt	18.4µM*	-22.0%	-22.1%	nt
CC(=O)NC(c1ccccc1)c1nc(-c2cccc(CO)c2)cs1 (centres undefined)	-10.2%	?	-18.9%	12.0%	4.1%	-2.1%
CCCCN(C)CC(O)Cn1cc(/C=C/C(=O)c2ccc(Br)cc2)c2ccccc21 (centres undefined)	5.17µM*	nt	6.51µM*	?	-96.7%	nt
